Records with an inconclusive call do not appear. Activity calls are given as the source filed them. Rule for the calls: active = hit-call score of the fitted dose curve at least 0.9, where 1 is the maximum; inconclusive = response in the unintended direction; inactive = score below 0.9.
Biological target: Estrogen receptor (Homo sapiens) (UniProt P03372)
Test: CCTE_Deisenroth_AIME_384WELL_LUC_Inactive: CCTE's 384-well Estrogen Receptor Transactivation Assay without AIME metabolic competence (ERTA luciferase; metabolism negative), Deisenroth Lab (AID 2284038);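 note: hits raise estrogen receptor luciferase signal so potencies reflect agonists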
Method: CCTE_Deisenroth_AIME_384WELL (AIME metabolism assay) is a cell-based, single-readout assay that uses VM7Luc4E2, a human mammary gland/breast cell line, with measurements taken at 24 hour after chemical dosing in a 384-well plate.CCTE_Deisenroth_AIME_384WELL_LUC_Inactive is one of four assay components measured or calculated from the CCTE_Deisenroth_AIME_384WELL assay. It is designed to make measurements of luciferase induction, a form of inducible reporter, as detected with bioluminescence signals by luciferase-coupled ATP quantitation technology.CCTE_Deisenroth_AIME_384WELL_LUC_Inactive is a component of the CCTE_Deisenroth_AIME_384WELL assay that measures the effect of retroftting the VM7Luc ERTA assay with the Alginate Immobolization of Metabolic Enzymes (AIME) metabolism method. AIME is optimized to impart phase I hepatic metabolism using phenobarbital/beta-naphthoflavone induced hepatic S9 from male Sprague Dawley rats. Parent chemicals are incubated for 2 hours in the AIME assay prior to transfer to the VM7Luc ERTA assay plate. […] This endpoint evaluates reporter induction in metabolism negative mode. Using a type of inducible reporter in VM7Luc cells, gain-of-signal activity can be used to understand changes in the reporter gene as they relate to xenobiotic metabolism and the gene ESR1. This assay endpoint, CCTE_Deisenroth_AIME_384WELL_LUC_Inactive, was analyzed in the positive analysis fitting direction relative to 17beta-estradiol as the positive control in the ERTA assay. To generalize the intended target to other relatable targets, this assay endpoint is annotated to the nuclear receptor intended target family, where the subfamily is steroidal.
The AIME procedure consists of a preparative "pre-stamping" step using a barium chloride/poly-L-lysine (PLL) solution followed by "stamping" the lid in alginate-hepatic S9 (metabolism positive) or alginate-water (metabolism negative) to form microspheres. Once stamping is completed, the AIME lids are placed in duplicate microplates (metabolism positive or negative) containing chemical solutions and incubated for two hours to facilitate metabolic reactions. The conditioned medium, containing parent chemical or metabolites, is then transferred to the cell-based VM7Luc Estrogen Receptor Transactivation Assay (ERTA) for 24 hours. A typical experimental design tests a 10-point concentration series (0.002 - 200 uM) for 8 compounds (96-well format)1 or 32 compounds (384-well format)2 in single technical replicate. AIME assay controls include trans-stilbene (bioactivated control) and ethylparaben (bioinactivated control). ERTA assay plate controls include 17-beta estradiol (positive control) and DMSO (solvent control). Experiments typically comprise a minimum of four experimental replicates (n=4).

Chain of Estrogen receptor (Homo sapiens) (P03372 whole entry, looked up): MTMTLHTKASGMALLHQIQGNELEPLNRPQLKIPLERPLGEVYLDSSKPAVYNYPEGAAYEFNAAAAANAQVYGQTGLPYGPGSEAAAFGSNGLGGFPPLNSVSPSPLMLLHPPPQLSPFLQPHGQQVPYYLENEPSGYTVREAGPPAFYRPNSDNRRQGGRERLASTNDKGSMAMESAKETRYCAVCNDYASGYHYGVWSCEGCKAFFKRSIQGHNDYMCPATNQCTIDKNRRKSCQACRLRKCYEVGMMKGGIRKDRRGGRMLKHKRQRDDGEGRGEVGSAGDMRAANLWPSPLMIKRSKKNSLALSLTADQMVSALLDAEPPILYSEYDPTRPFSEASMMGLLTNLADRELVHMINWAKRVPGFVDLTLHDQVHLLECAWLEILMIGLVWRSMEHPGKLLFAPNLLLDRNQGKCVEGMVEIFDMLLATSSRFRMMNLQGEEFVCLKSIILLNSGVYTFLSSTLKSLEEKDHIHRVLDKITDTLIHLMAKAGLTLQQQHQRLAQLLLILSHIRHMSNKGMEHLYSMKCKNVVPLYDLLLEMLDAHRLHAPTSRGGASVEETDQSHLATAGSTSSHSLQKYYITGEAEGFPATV

Row | Compound | outcome | AC50
1 | Clc1ccccc1-c1nnc(-c2ccccc2Cl)nn1 | inactive | 
2 | COP(=O)(OC)OC=C(Cl)Cl | inactive | 
3 | CCCN(CCC)c1c([N+](=O)[O-])cc(C(F)(F)F)cc1[N+](=O)[O-] | inactive | 
4 | C[C@H]1[C@H](c2ccc(Cl)cc2)SC(=O)N1C(=O)NC1CCCCC1 | inactive | 
5 | CCc1ccc(C(=O)NN(C(=O)c2cc(C)cc(C)c2)C(C)(C)C)cc1 | inactive | 
6 | CCOC1Oc2ccc(OS(C)(=O)=O)cc2C1(C)C (stereo not drawn) | inactive | 
7 | OCCOc1ccccc1 |  | 43.5 µM (active)
8 | CCC(C)Nc1c([N+](=O)[O-])cc(C(C)(C)C)cc1[N+](=O)[O-] (stereo not drawn) |  | 12.4 µM (active)
9 | O=S1OCC2C(CO1)C1(Cl)C(Cl)=C(Cl)C2(Cl)C1(Cl)Cl (stereo not drawn) |  | 12 µM (active)
10 | CNC(=O)/C=C(\C)OP(=O)(OC)OC | inactive | 
11 | Cc1[nH]c(=O)n(C(C)(C)C)c(=O)c1Cl | inactive | 
12 | CNC(=O)Oc1ccccc1OC(C)C | inactive | 
13 | CNC(=O)Oc1cccc(N=CN(C)C)c1 | inactive | 

From PubChem BioAssay (EPA / NIEHS)
